Screening results deposited in PubChem by National Center for Advancing Translational Sciences (NCATS).
Pf growth 96h: inhibits malaria parasite growth, 96 h; Potency, µM (series often up to 28.7 µM), hits mostly inhibitors; 320,000 compounds, 6.9% hits; P. falciparum luciferase reporter growth, 96 h
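Infected RBCs, 2% Hct / 0.05% parasitemia final; luciferase-reporter P. falciparum; cpd 96 h, 37 C, 5% CO2; luciferase detection reagent; luminescence.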
Lassa entry inh: Lassa virus entry inhibition; Potency, µM (series often up to 37.9 µM), most hits filed as inhibitors; Lassa virus pseudotype entry inhibition, cell reporter; 300,000 compounds, 1.2% hits; calls by dose curve; tested in HEK293 cells; also: nearly all actives have a fitted effect of over 50% in size
Cycloheximide cs: affects cycloheximide protein synthesis inhibition readout, counter-screen; 300,000 compounds, 12% hits; max response, %; AID 2314; cell reporter, cycloheximide protein synthesis inhibition counterscreen; in the data active = max response mostly above about 13%, no sharp cut-off; inactive = mostly below about 14%; also: read at 38.3 µM for the half of the compounds with a filed dose
Marburg entry inh: inhibitors of Marburg virus binding or cell entry; Potency, µM (highest dose often 37.8 µM), actives largely listed as inhibitors; 300,000 compounds, 1.8% hits; Marburg virus pseudotyped entry inhibition, cell reporter; calls by dose curve; tested in HEK293 cells
Pf growth 48h: inhibits P. falciparum growth in the first generation, 48 h; P. falciparum luciferase growth in erythrocytes, 48 h; Potency, µM (doses to about 28.7 µM), actives largely listed as inhibitors; 310,000 compounds, 5.9% hits
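Parasite viability was followed by luminescence of a genomically integrated firefly luciferase. Cultures held 0.1% parasitemia at 2% hematocrit (final), incubated under 5% CO2 at 37 C.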
Shiga toxin inh: blocks Shiga toxin action in Vero cells; inhibition, % at 38.7 µM; 290,000 compounds, 9.2% hits; Vero cells, Shiga toxin protein synthesis inhibition reporter; AID 2315; in the data active = inhibition mostly above about 28%, no sharp cut-off; inactive = mostly below about 43%
Of the large screens only hits and unclear results are named; the others gave an inactive call. In the library only some 19% were active in any assay of this set; here they are far more common. Unless noted, calls follow the shape of the dose curve; as a rule, active = well fitted inhibition curve with a large enough effect; inconclusive = small, poorly fitted or top-dose-only effect, or another doubt; inactive = no such curve, though single readings can be large or run the other way.

Cc1ccc(S(=O)(=O)NCCCCCC(=O)Nc2nccs2)cc1	Pf growth 48h 13.1µM
NC(=O)Cn1c(=O)n(CCCCCC(=O)NCc2ccc3c(c2)OCO3)c(=O)c2sccc21	none (no result: Pf growth 96h, Cycloheximide cs, Pf growth 48h, Shiga toxin inh)
CN1CCN(c2ccc(NC(=O)c3ccc(C(F)(F)F)cc3)cn2)CC1	Pf growth 96h inconclusive, Lassa entry inh inconclusive, Marburg entry inh inconclusive, Pf growth 48h inconclusive
COc1cc(NC(=O)CN2Cc3ccccc3C2=O)cc(OC)c1OC	none (no result: Pf growth 96h, Cycloheximide cs, Marburg entry inh, Pf growth 48h, Shiga toxin inh)
CCc1ccccc1NC(=O)c1cccc(N2C(=O)C3C4CCC(C4)C3C2=O)c1 (stereo not drawn)	none
Cc1ccccc1C(=O)Nc1ccc(N2CCCC2)cc1	Lassa entry inh inconclusive, Cycloheximide cs 35, Shiga toxin inh 57
Cc1nc(NS(=O)(=O)c2ccc(N)cc2)nc(C)c1Br	none (no result: Lassa entry inh, Cycloheximide cs, Marburg entry inh, Shiga toxin inh)
Cc1ccc(-c2cc3nn(-c4ccccc4)c(N)c3c(=O)o2)cc1	Cycloheximide cs 40.2, Shiga toxin inh 75.6
CCOC(=O)c1sc(NC(=O)CSc2nnnn2-c2ccc(C)c(C)c2)nc1C	Pf growth 96h 2.33µM, Lassa entry inh inconclusive
CN(C(=O)CSc1nnc(Cc2cccs2)n1C1CC1)C1CCS(=O)(=O)C1 (stereo not drawn)	Pf growth 48h inconclusive (no result: Cycloheximide cs, Shiga toxin inh)
CC(C)N1C/C(=C/c2ccsc2)C(=O)/C(=C/c2ccsc2)C1	Pf growth 96h inconclusive, Lassa entry inh 3.98µM, Cycloheximide cs 15.5, Marburg entry inh inconclusive, Pf growth 48h inconclusive
CC(C)Oc1ccc2nnnn2n1	Pf growth 48h inconclusive
O=C1/C(=C\c2ccncc2)N2CCC1CC2	none (no result: Lassa entry inh)
COc1ccc(C(=O)C2CCCN(Cc3cccn3-c3ccc(Cl)cn3)C2)c(OC)c1 (stereo not drawn)	Lassa entry inh inconclusive, Marburg entry inh inconclusive, Pf growth 48h 4.1µM
CCOc1ccc(Nc2cc(=O)oc3ccccc23)cc1	Pf growth 96h 1.7µM, Pf growth 48h 1.3µM
COC(=O)c1ccc(OC)c(CSc2nnc(COc3cccc(C)c3)o2)c1	Marburg entry inh 16.4µM
O=C(NCCc1ccccc1)C(=O)NCC1CCCN1S(=O)(=O)c1ccccc1 (stereo not drawn)	Lassa entry inh inconclusive, Marburg entry inh 11µM (no result: Cycloheximide cs, Shiga toxin inh)
COCCNC(=O)Cn1c(=O)n(CCCC(=O)NCc2ccc3c(c2)OCO3)c(=O)c2sccc21	Lassa entry inh 4.5µM, Marburg entry inh inconclusive
CCOC(=O)C(NC(=O)Nc1ccc(F)cc1F)(Oc1ccc(F)cc1)C(F)(F)F (stereo not drawn)	none
CCOc1ccc(-c2c(=O)n(OCc3nc4ccccc4[nH]3)c3ccccc3[n+]2[O-])cc1	Pf growth 96h inconclusive, Lassa entry inh inconclusive, Shiga toxin inh 32
CCc1ccc(NC(=O)CSc2nc3cc(C(=O)OC)ccc3c(=O)n2Cc2ccco2)cc1	none
Cc1ccc(NC(=O)CCCCCNS(=O)(=O)c2ccc(C)cc2)cc1	Pf growth 96h 11.7µM, Marburg entry inh inconclusive, Pf growth 48h inconclusive
CCNC(=O)NC(=O)C(C)OC(=O)c1c(C)nn(Cc2ccccc2Cl)c1Cl (stereo not drawn)	Pf growth 96h 12µM, Pf growth 48h inconclusive
O=C(C[n+]1cccc(Br)c1)c1ccc(-c2ccccc2)cc1	Cycloheximide cs 22.1 (no result: Lassa entry inh, Marburg entry inh)
Cc1ccnc(NC(=O)CCC2CCCCC2)c1	Cycloheximide cs 42, Shiga toxin inh 126 (no result: Pf growth 96h)
Cc1cccc(N2CCN(C(=O)c3cn(C)c(=O)c4c3c3ccccc3n4C)CC2)c1C	Pf growth 96h inconclusive, Lassa entry inh 6.5µM, Marburg entry inh inconclusive, Pf growth 48h inconclusive
CCc1ncc(C(=O)c2ccc(OC)cc2)n1C	Cycloheximide cs 14
CCOC(=O)CSc1nc2c(c(=O)n1-c1ccc(OC)cc1)SCC2	none (no result: Lassa entry inh, Marburg entry inh)
CCCCOc1ccc(CNC(=O)c2cnc3sc(N4CCCCCC4)nn3c2=O)cc1	none (no result: Pf growth 96h, Cycloheximide cs, Marburg entry inh, Pf growth 48h, Shiga toxin inh)
COCCSc1ccccc1C(=O)Nc1nccs1	none (no result: Pf growth 96h)
CC(C)c1ccccc1-n1c(SCc2cc(=O)oc3ccc4ccccc4c23)nnc1-c1cccnc1	Pf growth 96h 8.28µM, Lassa entry inh inconclusive, Marburg entry inh inconclusive, Pf growth 48h 13.1µM
Cc1cc(C)n(C(=O)c2cc3c(s2)CCCC3)n1	Shiga toxin inh 88.9
O=C1CC(=C(c2ccccc2)c2ccccc2)C(=O)N1CCCCN1CCN(c2ccccc2)CC1	Pf growth 96h 3.29µM, Lassa entry inh inconclusive, Marburg entry inh inconclusive (no result: Pf growth 48h)
O=C(Nc1ccc([N+](=O)[O-])cc1)Nc1cnccn1	Pf growth 96h inconclusive, Pf growth 48h inconclusive (no result: Lassa entry inh, Marburg entry inh)
Cc1cc(Cl)c2oc(C(=O)N(C)Cc3cc(C)[nH]n3)c(C)c2c1	Marburg entry inh inconclusive
COCCc1nnc(NC(=O)C23CC4CC(CC(C4)C2)C3)s1	Pf growth 96h inconclusive (no result: Shiga toxin inh)
Cc1cc(Cl)c2oc(C(=O)N(C)Cc3ccon3)c(C)c2c1	Cycloheximide cs 48.4, Shiga toxin inh 95.0 (no result: Lassa entry inh, Marburg entry inh)
O=C(CCC1CCCC1)Nc1ccc(Br)cn1	Cycloheximide cs 18, Shiga toxin inh 89
Cc1ccc(S(=O)(=O)NCCc2nnc3ccc(SCc4ccccc4C)nn23)cc1	none (no result: Pf growth 96h, Cycloheximide cs, Marburg entry inh, Pf growth 48h, Shiga toxin inh)
CC1=C(C(=O)OCc2ccccc2)C(c2ccccc2-c2ccccc2)NC(=O)N1CCCCCC(=O)O (stereo not drawn)	Pf growth 96h 11.7µM, Pf growth 48h inconclusive
N#CCSc1n[nH]c2nc3c(c(=O)n12)C1(CCCCC1)Cc1ccccc1-3	Marburg entry inh inconclusive
COc1cc(C(=O)NCC2CCCN2S(=O)(=O)c2cccs2)cc(OC)c1OC (stereo not drawn)	Pf growth 96h inconclusive, Pf growth 48h 12µM (no result: Cycloheximide cs, Shiga toxin inh)
CCOC(=O)N1CC(C)N(C(=S)Nc2ccccc2)CC1C (stereo not drawn)	none (no result: Pf growth 96h, Cycloheximide cs, Pf growth 48h, Shiga toxin inh)
CC(C)c1ccc(NC(=O)Nc2cnccn2)cc1	Cycloheximide cs 61, Marburg entry inh inconclusive, Shiga toxin inh 73
Cc1nnc(SCc2cn3ccsc3n2)n(N)c1=O	none
CCc1ccccc1NC(=O)C1CCN(c2nc3ccccc3[nH]2)CC1	none (no result: Pf growth 96h, Cycloheximide cs, Marburg entry inh, Pf growth 48h, Shiga toxin inh)
O=C(O)c1ccc(N2CCCC2=O)cc1	Pf growth 96h inconclusive, Lassa entry inh inconclusive (no result: Pf growth 48h)
NNc1nccc(Nc2ccccc2C(=O)O)n1	none
Cc1cc(C)n(Cc2cccc(C(=O)N/N=C/c3ccncc3)c2)n1	none
CC1(C)CC(=O)C=C(NCCN2CCN(C(=O)Cc3ccc(Cl)cc3)CC2)C1	Pf growth 48h inconclusive (no result: Pf growth 96h)
CCOC(=O)C1NN=C(C(=O)c2ccc(C)cc2)C1c1ccc(C)cc1 (stereo not drawn)	Pf growth 96h 10µM, Marburg entry inh inconclusive, Pf growth 48h inconclusive
